TDP1 cell noCPT: qHTS for Inhibitors of human tyrosyl-DNA phosphodiesterase 1 (TDP1): qHTS in cells in absence of CPT; DT40 Tdp1-/- hTDP1 cells, no CPT, ATP luminescence, 48 h; Potency, µM (series often up to 46.2 µM), for the others: at the highest dose activity change, negative = growth inhibition, usual class: inhibitors; hit rate 15% among 420,000; AID 686978, 2013; further: potency means the concentration at half of the fitted maximal effect; nearly all actives have a fitted effect of over 55% in size
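DT40 Tdp1-/-;hTDP1 cells, no CPT (DMSO vehicle only), 400 cells/well; compounds pin-transferred; ≥48 hr, 37 °C; CellTiter-Glo 30 min RT dark, luminescence read.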
RORgamma inh: blocks mouse ROR gamma transcriptional activity. Drosophila S2 Gal4-RORgamma UAS-luciferase reporter, 20 h. Potency, µM (top dose mostly 53.6 µM), without a hit: top-dose activity change, negative = inhibition, hits mostly inhibitors. hit rate 5.4% among 310,000; further: potency means the concentration at half of the fitted maximal effect; nearly all actives have a fitted effect of over 60% in size
Target sequence (P51450 whole entry, looked up, the tested form may be a part): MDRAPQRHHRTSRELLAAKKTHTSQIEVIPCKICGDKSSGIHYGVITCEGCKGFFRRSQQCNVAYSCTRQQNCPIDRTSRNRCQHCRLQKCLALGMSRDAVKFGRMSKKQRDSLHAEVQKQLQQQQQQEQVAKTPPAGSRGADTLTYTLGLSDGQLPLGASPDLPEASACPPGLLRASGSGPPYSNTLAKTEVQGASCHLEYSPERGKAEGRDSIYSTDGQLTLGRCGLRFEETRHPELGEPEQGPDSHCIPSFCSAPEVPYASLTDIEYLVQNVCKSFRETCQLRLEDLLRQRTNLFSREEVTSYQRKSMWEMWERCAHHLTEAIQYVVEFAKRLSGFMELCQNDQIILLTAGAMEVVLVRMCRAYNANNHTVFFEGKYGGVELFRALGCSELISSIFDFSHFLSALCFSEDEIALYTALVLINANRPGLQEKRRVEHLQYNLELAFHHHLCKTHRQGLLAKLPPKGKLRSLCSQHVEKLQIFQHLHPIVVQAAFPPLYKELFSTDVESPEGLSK
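Drosophila S2 cells stably expressing Gal4-DBD/mouse RORγ fusion under metallothionein promoter plus UAS-luciferase; compound 1 h, then 700 uM CuSO4 induction for 20 h at ambient temperature; inhibition read as reduced luminescence.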
ELG1 repair inh: ELG1-dependent DNA repair inhibition. HEK293T ELG1-luciferase reporter, luminescence, 16 h; DNA damage induced by 5-fluorouridine. Potency, µM (top dose mostly 46.1 µM), without a hit: top-dose activity change, negative = inhibition, actives largely listed as inhibitors. hit rate 2.3% among 330,000. AID 504467; further: potency means the concentration at half of the fitted maximal effect; nearly all actives have a fitted effect of over 55% in size
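HEK293T cells expressing luciferase-tagged ELG1 (2,000/well) received 5-Fluorouridine plus compound or DMSO for 16 hr at 37 °C. Luciferase was read by ONE-Glo luminescence after 30 min at room temperature.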
DT40 TDP1 CPT: DT40-hTDP1 cell growth loss with CPT; Potency, µM (titrated, usually from 46.2 µM), for the others: at the highest dose activity change, negative = growth inhibition, hits mostly inhibitors; chicken DT40 Tdp1-/-;hTDP1 cells + 20 nM CPT, ATP luminescence, 48 h; hit rate 12% among 420,000; AID 686979; further: potency means the concentration at half of the fitted maximal effect; nearly all actives have a fitted effect of over 55% in size
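Chicken DT40 Tdp1-/- cells stably complemented with human TDP1 were seeded at 400 cells/well in medium containing 20 nM camptothecin, exposed to pin-transferred compounds, and grown at 37 °C for at least 48 hr. Viability was read as ATP luminescence.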
VP16 counter: Gal4-VP16 reporter inhibition counter-screen. Drosophila S2 Gal4-VP16 UAS-luciferase, luminescence, 20 h. Potency, µM (doses to about 53.6 µM), for the others: top-dose activity, negative = inhibition, most hits filed as inhibitors. hit rate 3.5% among 310,000. AID 2546;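 further: Gal4-VP16 expression switched on by copper sulfate through the metallothionein promoter; potency means the concentration at half of the fitted maximal effect; nearly all actives have a fitted effect of over 50% in size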
IL-1B inflam inh: inhibitors of inflammasome signaling (IL-1 beta secretion); THP-1 LPS/ATP IL-1B secretion, AlphaLISA, 16 h; stronger effect = lower value; activity change, % at 57.5 µM; AID 743279; hit rate 4.7% among 360,000; in the data active means activity change below about -50%; inconclusive means mostly about -30% to -49%
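Secreted IL-1B measured by AlphaLISA bead assay after 16 h compound exposure of THP-1 cells; compounds (final up to 57.5 uM) added 1 h before LPS (250 ng/mL) and ATP (1.25 mM) stimulation; lower signal means less secretion.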
Starred values were filed as active, the others as inactive; ? = inconclusive; . = no result shown; ! = a repeat was not active; [ ] = another dose, or the depositor's remark. Sampled rows, rich in hits. Any-hit rate of the full collection: about 21%. Unless noted, the call rests on the fitted dose curve; in most records, active means well fitted curve in the direction sought with a large enough effect; inconclusive means small, poorly fitted or top-dose-only effect, or another doubt; inactive means no such curve, though single readings can be large; an effect the other way counts as inactive or inconclusive. On the % scale 0 is the no-effect control and ±100 the full control effect.

SMILES	TDP1 cell noCPT	RORgamma inh	ELG1 repair inh	DT40 TDP1 CPT	VP16 counter	IL-1B inflam inh
COc1ccc(C)cc1S(=O)(=O)N1CCCC(C(=O)N2CCN(c3ccccc3)CC2)C1 (stereo not drawn)	-18%	?	?	?	7%	-8
COC(=O)c1c(-c2cc(C)ccc2C)csc1NC(=O)C1CC=CCC1C(=O)O (stereo not drawn)	-6%	10%	-2%	2%	13%[10 µM]	37
CCOC(=O)c1c(CN2CCCCC2)oc2ccc(OC)cc12	23µM*!	-32%	-3%	?	5%	13
CCOC(=O)N1CCC(NC(=O)c2cnn(-c3ccc(OC)cc3)c2C2CCN(C(=O)OC(C)(C)C)CC2)CC1	?	.	.	18µM*	.	.
N#CC[n+]1cc(-c2ccc(Cl)cc2)n2c1CCC2	0%	4%	4%	-5%	-3%	17
CCCn1cnnc1CNC(=O)C1CCC(=O)N(CCCc2ccccc2)C1 (stereo not drawn)	1%	-10%	-1%	0%	4%	-6
Cc1ccc(CNC(=O)c2ccc(-n3cccc3)cc2)cc1	-11%	3%	-14%	-13%	3%	27
CN(C)c1nc(C(=O)NN)nc(N(C)C)n1	-2%	-36%	2%	2%	-1%	-8
CC(=O)/C(C#N)=C1\NC(=O)C(Cc2ccc(C)c(C)c2)S1 (stereo not drawn)	0.073µM*	12%	?	0.58µM*	5%	59
O=C(Nc1nc2ccccc2n1CCN1CCOCC1)c1ccc(Cl)cc1	?	0.4µM*	6%	-6%	2.8µM*	.
CCOC(=O)c1csc(NC(=O)c2cc(OC)c(OC)c(OC)c2)n1	?	-9%	5.8µM*	?	-11%	-54*
COc1ccc(CCNc2nc(-c3sc(N)nc3C)cs2)cc1OC	16µM*	9%	?	?	4%	0
COCCCNC(=O)C[C@@H]1C[C@@]2(C(=O)OC)CCCCC=C2N(Cc2ccc(Cl)cc2Cl)C1=O	16µM*	.	.	?	.	-5
CC(C)=CCC/C(C)=C/CNC(=O)C[C@H]1C[C@H](C(=O)N(C(C)C)C(C)C)[C@@]2(C)c3[nH]c4cc(CCC(=O)N(C)C)ccc4c3CCN2C1=O	9.2µM*	.	?	10µM*	.	-67*
CCOC(=O)CSc1nc2sc3c(c2c(=O)n1Cc1ccccc1)CC(C)CC3 (stereo not drawn)	12µM*	.	.	?	.	.
Cc1cc(C(=O)N2CCCC(C)(C(=O)NS(=O)(=O)C3CC3)C2)n(C(C)(C)C)n1 (stereo not drawn)	5.2µM*	.	.	8.2µM*	.	0
CCN(C(=O)c1cc(S(=O)(=O)N2CCc3ccccc32)cn1C)c1cccc(C)c1	13µM*	.	.	?	.	.
COc1ccc2[nH]c(=O)c(CN(CCc3ccccc3)C(C)=O)cc2c1	-16%	0%	1%	-26%	-12%	-11
COc1ccc(-c2nc(NC(=O)c3n[nH]c(=O)c4ccccc34)sc2C)cc1	9.2µM*	-38%	-21%	21µM*	-6%	18
c1ccc(-c2noc(CN3CCN(C(c4ccccc4)c4ccccc4)CC3)n2)cc1	?	15%	0%	-26%	6%	-87*
CCc1cc2c3c(c(=O)oc2cc1O)CCCC3	?	-33%	17%	?	-17%	20
Cc1ccc(NS(=O)(=O)c2ccc(NC(=O)C3CC3)cc2)cc1C	?	.	?	18µM*	.	-2
O=C(Nn1c(-c2ccncc2)nc2ccccc2c1=O)c1ccc(Br)cc1	2%	16%	4%	2%	1%	10
O=C(CNS(=O)(=O)c1cccs1)NCCc1ccc(Cl)cc1	-9%	8%	-5%	2%	6%	0
COc1ccc(N(CC(=O)Nc2ccc(Cl)cc2C)S(=O)(=O)c2ccccc2)c(OC)c1	18µM*	.	.	?	.	.
SMILES	TDP1 cell noCPT	RORgamma inh	ELG1 repair inh	DT40 TDP1 CPT	VP16 counter	IL-1B inflam inh
Cc1ccc(-c2nnn(CC(=O)Nc3ccccc3N3CCOCC3)n2)cc1	?	18%	?	?	0%	16
O=C(c1ccc([N+](=O)[O-])o1)N1CCN(c2nc3c(Cl)cccc3s2)CC1	13µM*	.	?	21µM*	.	-79*
COc1cccc(C(=O)c2sc(Nc3ccc(C)cc3C)c(S(=O)(=O)c3ccccc3)c2N)c1	-30%	.	.	-10%	.	.
CC(C)c1c(C(=O)N2CCN(CCO)CC2)cnn1-c1nccc(-c2cccs2)n1	-14%	.	.	26%[9.04 µM]	.	.
Cc1cc(/C=C2\C(=O)NN(c3ccccc3)C2=O)c(C)n1-c1ccccc1O	15µM*	-5%	?	?	-15%	0
O=C(CC(O)c1ccncc1)c1ccccc1O (stereo not drawn)	?	.	.	?	.	-63*
c1cncc(CNc2ncnc3ccc(-c4cccnc4)cc23)c1	12µM*	?	-7%	0.0065µM*	1%	.
NC(=S)Nc1cccc(F)c1	-6%	-20%	14%	5%	-5%	8
Cc1nc(C)c(-c2ccc(SCC(=O)Nc3ccc(Br)cc3)nn2)s1	?	.	.	21µM*	.	.
CCN(CC)CCNC(=O)C(Cl)=C1C(Cl)=C(Cl)C(Cl)=C1Cl	16µM*	.	.	?	.	-100*
Cn1c(=O)c(=O)n(C)c2cc(N3CCOCC3)c(NS(=O)(=O)c3ccc(F)c(Cl)c3)cc21	?	-3%	-5%	?	1%	-18
COC(=O)[C@]12CCCCC=C1N(Cc1ccco1)C(=O)[C@H](CC(=O)N1CCOCC1)C2	-11%	.	.	-1%	.	-1
C/C(N)=C(/C#N)C(=O)CSc1nc2ccccc2c(=O)n1Cc1ccc(F)cc1	?	2.8µM*	?	?	3.5µM*	-11
O=C(NCc1ccc(F)cc1)C1CCN(S(=O)(=O)N2CCCC2)CC1	16µM*	6%	0%	?	-1%	0
CC(C)(C)C1CCC(OC(=O)C[N+]2(C)CCCC2)CC1 (stereo not drawn)	5.2µM*	8%	-13%	4.1µM*	2%	8
c1ccc(-c2noc(CN3CCN(c4ccccc4)CC3)n2)cc1	-3%	12%	-1%	-20%	15%	21

Screening results: PubChem BioAssay, National Center for Advancing Translational Sciences (NCATS)
